Reference: the supplement of paper PMC10849652
Targets with a hit are over-represented here; the source holds about 7,900 in all. About 0.6% of all pairs of compound and target were hits.

Compound: C1=CC(=C(C=C1Cl)C2=NC3=NC=CN=C3C(=N2)NC4=CC=NC=C4)F
Assay: log2 fold change, soluble protein after heating vs DMSO (PISA); higher = thermal stabilisation; K562 cells, 10 uM, 30 min; active = over 0.2 and 3.5 SD of the protein, either way, in both replicates (recomputed)
Outline: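 Thermal stability values are relative to control samples and come from duplicates. They are expressed as log2 fold changes. For measurement, K562 cells (2×10^6 cells/mL) received 10 μM compound for 30 min, and aliquots were heated for 3 min over 48°C-58°C, pooled, and extracted at 4°C in PBS with 0.5% NP-40. Soluble protein, the supernatant after 21,000xg for 90 min, was quantified by TMTpro 16plex LC-MS/MS with equalised channel sums.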

UniProt O76094, sequence (O76094 whole entry, looked up): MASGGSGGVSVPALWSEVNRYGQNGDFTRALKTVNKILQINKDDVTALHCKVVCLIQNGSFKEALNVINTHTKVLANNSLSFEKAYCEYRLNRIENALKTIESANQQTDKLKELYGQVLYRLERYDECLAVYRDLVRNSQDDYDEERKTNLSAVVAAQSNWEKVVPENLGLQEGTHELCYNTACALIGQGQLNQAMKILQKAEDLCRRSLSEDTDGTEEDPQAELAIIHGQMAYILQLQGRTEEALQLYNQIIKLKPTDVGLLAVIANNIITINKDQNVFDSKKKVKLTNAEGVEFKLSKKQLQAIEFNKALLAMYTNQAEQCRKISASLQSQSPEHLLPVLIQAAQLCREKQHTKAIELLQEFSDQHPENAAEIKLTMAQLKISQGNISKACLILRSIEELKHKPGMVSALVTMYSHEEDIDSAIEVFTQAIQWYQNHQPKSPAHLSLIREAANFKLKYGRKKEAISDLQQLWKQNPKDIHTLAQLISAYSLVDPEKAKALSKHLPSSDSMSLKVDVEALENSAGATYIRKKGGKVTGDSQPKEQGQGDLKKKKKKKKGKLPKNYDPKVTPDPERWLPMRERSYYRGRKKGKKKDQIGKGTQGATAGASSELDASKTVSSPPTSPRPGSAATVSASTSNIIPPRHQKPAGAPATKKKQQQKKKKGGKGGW
UniProt Q9NZD8, sequence (Q9NZD8 whole entry, looked up): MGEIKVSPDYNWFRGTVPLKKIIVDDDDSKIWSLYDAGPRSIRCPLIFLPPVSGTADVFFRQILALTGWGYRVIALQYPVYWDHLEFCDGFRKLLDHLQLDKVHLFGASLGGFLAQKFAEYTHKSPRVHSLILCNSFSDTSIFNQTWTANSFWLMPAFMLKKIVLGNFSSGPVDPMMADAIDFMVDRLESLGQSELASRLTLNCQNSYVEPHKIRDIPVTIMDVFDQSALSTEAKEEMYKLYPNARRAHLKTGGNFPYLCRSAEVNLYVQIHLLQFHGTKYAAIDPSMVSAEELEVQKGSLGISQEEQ
UniProt P42226, sequence (P42226 whole entry, looked up): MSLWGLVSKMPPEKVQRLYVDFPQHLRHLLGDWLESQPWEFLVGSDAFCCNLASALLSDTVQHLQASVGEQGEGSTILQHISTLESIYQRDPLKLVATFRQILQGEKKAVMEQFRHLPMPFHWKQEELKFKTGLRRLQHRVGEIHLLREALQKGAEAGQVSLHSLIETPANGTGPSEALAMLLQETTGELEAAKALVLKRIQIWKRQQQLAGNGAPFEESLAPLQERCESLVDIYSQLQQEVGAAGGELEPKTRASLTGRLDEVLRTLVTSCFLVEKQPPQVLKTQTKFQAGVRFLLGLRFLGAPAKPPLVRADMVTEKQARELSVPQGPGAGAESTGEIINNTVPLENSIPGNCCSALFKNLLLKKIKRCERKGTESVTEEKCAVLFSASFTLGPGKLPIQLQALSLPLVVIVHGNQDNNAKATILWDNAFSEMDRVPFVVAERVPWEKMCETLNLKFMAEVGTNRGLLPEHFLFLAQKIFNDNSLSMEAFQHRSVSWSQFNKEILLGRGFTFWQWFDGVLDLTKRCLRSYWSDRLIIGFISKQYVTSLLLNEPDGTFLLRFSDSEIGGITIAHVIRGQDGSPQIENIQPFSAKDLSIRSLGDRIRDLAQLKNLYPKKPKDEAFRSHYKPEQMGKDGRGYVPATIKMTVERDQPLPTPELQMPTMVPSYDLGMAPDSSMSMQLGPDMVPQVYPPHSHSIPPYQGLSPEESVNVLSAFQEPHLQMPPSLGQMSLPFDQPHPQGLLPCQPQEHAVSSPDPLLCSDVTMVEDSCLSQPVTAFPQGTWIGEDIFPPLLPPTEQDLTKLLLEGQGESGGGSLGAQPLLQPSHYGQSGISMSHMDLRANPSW
UniProt Q9UP52, sequence (Q9UP52 whole entry, looked up): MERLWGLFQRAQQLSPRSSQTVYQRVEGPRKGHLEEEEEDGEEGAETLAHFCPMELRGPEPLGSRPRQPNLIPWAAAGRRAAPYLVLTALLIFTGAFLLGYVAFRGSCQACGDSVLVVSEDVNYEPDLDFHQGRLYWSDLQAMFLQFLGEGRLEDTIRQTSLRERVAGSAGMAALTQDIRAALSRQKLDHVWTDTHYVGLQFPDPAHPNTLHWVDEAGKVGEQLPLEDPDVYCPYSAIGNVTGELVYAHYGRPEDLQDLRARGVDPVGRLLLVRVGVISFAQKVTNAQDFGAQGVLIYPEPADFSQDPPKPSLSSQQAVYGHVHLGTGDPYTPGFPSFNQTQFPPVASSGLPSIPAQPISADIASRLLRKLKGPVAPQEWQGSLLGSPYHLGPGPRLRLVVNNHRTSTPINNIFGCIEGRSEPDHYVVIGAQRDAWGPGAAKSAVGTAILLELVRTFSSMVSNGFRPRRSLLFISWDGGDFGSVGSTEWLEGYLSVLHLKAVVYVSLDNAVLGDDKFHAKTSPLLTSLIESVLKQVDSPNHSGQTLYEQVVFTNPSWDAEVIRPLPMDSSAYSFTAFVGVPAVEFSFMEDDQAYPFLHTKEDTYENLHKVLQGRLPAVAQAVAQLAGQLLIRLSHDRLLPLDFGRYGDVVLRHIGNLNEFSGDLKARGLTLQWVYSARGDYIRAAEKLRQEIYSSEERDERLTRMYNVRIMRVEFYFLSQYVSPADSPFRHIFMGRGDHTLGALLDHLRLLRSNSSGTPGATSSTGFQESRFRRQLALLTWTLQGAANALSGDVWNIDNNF
UniProt O00506, sequence (O00506 whole entry, looked up): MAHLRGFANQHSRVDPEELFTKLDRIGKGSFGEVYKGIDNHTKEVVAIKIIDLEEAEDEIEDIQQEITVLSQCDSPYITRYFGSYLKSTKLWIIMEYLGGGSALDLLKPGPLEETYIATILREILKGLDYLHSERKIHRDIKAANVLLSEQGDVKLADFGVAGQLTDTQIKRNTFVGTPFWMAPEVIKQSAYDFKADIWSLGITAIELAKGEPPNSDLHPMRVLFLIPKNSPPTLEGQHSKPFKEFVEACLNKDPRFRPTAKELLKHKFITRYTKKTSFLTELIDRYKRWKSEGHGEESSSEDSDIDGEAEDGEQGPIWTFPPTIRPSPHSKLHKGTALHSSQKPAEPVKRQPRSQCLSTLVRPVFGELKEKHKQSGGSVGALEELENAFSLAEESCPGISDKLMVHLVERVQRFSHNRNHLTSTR
UniProt Q9H2G2, sequence (Q9H2G2 whole entry, looked up): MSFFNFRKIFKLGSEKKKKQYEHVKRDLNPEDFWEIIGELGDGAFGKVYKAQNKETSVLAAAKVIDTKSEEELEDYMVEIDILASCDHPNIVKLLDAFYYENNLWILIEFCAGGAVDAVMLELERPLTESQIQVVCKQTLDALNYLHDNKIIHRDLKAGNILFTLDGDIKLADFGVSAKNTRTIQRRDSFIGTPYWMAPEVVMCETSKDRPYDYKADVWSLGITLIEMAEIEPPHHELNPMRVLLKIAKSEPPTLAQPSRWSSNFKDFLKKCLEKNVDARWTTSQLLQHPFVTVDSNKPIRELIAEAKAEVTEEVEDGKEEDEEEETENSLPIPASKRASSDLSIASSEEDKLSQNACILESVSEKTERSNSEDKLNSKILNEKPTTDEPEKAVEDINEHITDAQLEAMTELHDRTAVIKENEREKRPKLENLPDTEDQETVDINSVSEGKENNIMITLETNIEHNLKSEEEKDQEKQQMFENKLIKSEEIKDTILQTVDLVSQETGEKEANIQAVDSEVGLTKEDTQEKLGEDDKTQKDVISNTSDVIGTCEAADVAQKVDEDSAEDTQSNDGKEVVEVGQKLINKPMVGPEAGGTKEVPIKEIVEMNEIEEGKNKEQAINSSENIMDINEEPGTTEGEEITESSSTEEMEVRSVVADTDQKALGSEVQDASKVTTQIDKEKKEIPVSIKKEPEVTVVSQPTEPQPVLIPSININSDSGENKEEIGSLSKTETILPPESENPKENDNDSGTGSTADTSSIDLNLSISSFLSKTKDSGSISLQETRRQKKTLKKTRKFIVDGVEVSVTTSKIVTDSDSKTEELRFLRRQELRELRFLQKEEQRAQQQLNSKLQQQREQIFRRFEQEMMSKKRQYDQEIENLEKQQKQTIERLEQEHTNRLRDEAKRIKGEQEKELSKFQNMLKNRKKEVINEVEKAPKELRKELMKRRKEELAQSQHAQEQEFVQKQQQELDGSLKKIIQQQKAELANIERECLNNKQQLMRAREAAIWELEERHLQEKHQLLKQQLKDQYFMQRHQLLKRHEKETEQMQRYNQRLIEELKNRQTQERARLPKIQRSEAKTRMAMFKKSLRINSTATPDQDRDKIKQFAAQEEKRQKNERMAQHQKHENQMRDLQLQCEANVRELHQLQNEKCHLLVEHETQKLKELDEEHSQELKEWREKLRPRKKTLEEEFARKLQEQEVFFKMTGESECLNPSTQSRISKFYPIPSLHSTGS
UniProt Q8IWZ8, sequence (Q8IWZ8 whole entry, looked up): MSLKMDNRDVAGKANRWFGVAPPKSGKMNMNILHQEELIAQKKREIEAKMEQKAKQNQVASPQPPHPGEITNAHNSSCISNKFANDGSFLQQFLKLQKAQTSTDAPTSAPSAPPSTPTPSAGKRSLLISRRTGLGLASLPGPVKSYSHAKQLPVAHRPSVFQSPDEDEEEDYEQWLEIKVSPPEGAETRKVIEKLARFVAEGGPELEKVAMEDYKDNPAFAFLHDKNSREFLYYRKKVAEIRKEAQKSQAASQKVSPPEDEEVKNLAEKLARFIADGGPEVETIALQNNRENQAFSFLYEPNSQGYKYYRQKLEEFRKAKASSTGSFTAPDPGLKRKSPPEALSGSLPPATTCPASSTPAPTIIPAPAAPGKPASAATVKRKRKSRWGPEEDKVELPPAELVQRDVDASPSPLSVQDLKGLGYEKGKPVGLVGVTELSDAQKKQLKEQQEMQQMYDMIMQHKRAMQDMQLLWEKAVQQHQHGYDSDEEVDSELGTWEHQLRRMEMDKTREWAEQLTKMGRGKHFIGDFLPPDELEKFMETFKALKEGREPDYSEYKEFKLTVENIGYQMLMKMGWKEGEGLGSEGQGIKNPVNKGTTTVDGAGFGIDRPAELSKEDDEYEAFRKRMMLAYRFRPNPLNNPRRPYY

Target | log2 fold change
SPPL2B (UniProt Q8TCT7) | -0.039 (inactive)
STK4 (UniProt Q13043) | -0.02 (inactive)
SMG1 (UniProt Q96Q15) | 0.066 (inactive)
STK38L (UniProt Q9Y2H1) | 0.05 (inactive)
TGFBRAP1 (UniProt Q8WUH2) | -0.046 (inactive)
SLC9A6 isoform 2 (UniProt Q92581) | 0.053 (inactive)
SLC35A1 (UniProt P78382) | 0.05 (inactive)
TFR2 (UniProt Q9UP52) | -0.012 (inactive)
TERF2IP (UniProt Q9NYB0) | -0.016 (inactive)
SUGP1 (UniProt Q8IWZ8) | -0.027 (inactive)
SURF1 (UniProt Q15526) | 0.051 (inactive)
STARD7 (UniProt Q9NQZ5) | 0.024 (inactive)
STEAP3 isoform 2 (UniProt Q658P3) | 0.017 (inactive)
ST6GAL1 (UniProt P15907) | 0.017 (inactive)
SPIRE1 (UniProt Q08AE8) | -0.466 (active)
SLC27A1 (UniProt Q6PCB7) | 0.055 (inactive)
SPG21 (UniProt Q9NZD8) | -0.08 (inactive)
SRP72 (UniProt O76094) | -0.072 (inactive)
SLC38A7 (UniProt Q9NVC3) | 0.071 (inactive)

Target | log2 fold change
SLK isoform 2 (UniProt Q9H2G2) | -0.098 (inactive)
TIPRL (UniProt O75663) | 0.031 (inactive)
STX17 (UniProt P56962) | 0.124 (inactive)
STIM1 (UniProt Q13586) | 0.043 (inactive)
SLC30A10 (UniProt Q6XR72) | -0.06 (inactive)
STK25 (UniProt O00506) | 0.062 (inactive)
SNUPN (UniProt O95149) | 0.136 (inactive)
SLC7A6 (UniProt Q92536) | -0.161 (inactive)
SMAD9 (UniProt O15198) | 0.101 (inactive)
TJP2 isoform 7 (UniProt Q9UDY2) | -0.042 (inactive)
SLC30A7 (UniProt Q8NEW0) | 0.062 (inactive)
STOM (UniProt P27105) | -0.011 (inactive)
STAT5B (UniProt P51692) | 0.035 (inactive)
SPCS2 (UniProt Q15005) | 0.077 (inactive)
SMAP2 (UniProt Q8WU79) | -0.005 (inactive)
TIAL1 isoform 2 (UniProt Q01085) | 0.002 (inactive)
STAT6 (UniProt P42226) | 0.12 (inactive)
SLC6A6 (UniProt P31641) | 0.123 (inactive)
SRSF2 (UniProt Q01130) | -0.13 (inactive)
